From PubChem
This is a sample that favours compounds with a hit; in the whole collection about 21% have one here.
IL-1B inflam inh: inhibitors of inflammasome signaling (IL-1 beta secretion) | activity change, % at 57.5 µM | actives 4.7% (n = 360,000) | THP-1 LPS/ATP IL-1B secretion, AlphaLISA, 16 h; active compounds read low; in the data active means activity change below about -50%; inconclusive means mostly about -30% to -49%
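Secreted IL-1B measured by AlphaLISA bead assay after 16 h compound exposure of THP-1 cells; compounds (final up to 57.5 uM) added 1 h before LPS (250 ng/mL) and ATP (1.25 mM) stimulation; lower signal means less secretion.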
RORgamma inh: ROR gamma (mouse) transcription inhibition. Potency, µM (series often up to 53.6 µM), inactives show at the highest dose activity change, negative = inhibition, most hits filed as inhibitors. AID 2551. actives 5.4% (n = 310,000). P51450. Drosophila S2 Gal4-RORgamma UAS-luciferase reporter, 20 h; further: potency means the concentration at half of the fitted maximal effect; nearly all actives have a fitted effect of over 60% in size
Target sequence (P51450 whole entry, looked up, the tested form may be a part): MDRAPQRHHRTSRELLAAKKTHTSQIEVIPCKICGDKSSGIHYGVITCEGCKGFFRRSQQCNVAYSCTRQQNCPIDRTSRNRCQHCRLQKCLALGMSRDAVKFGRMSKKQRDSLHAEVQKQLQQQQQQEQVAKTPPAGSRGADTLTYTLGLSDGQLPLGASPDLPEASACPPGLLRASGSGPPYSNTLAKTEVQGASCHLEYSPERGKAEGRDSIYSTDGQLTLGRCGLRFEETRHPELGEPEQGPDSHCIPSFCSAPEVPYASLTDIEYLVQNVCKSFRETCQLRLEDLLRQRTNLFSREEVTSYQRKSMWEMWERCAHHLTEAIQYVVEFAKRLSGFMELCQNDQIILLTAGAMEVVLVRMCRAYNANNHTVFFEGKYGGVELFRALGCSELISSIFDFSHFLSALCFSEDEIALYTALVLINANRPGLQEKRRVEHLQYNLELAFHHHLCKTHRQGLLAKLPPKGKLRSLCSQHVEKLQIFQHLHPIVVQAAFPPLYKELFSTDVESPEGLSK
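Schneider cells (Drosophila), stable Gal4 DBD–ROR gamma + UAS-luc; 1 hr cmpd preincubation; Cu2+ induction 700 uM final; 20 hr ambient; luminescence.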
DT40 TDP1 CPT: growth inhibition of DT40 Tdp1-/-;hTDP1 cells with camptothecin (screen for TDP1 inhibitors); chicken DT40 Tdp1-/-;hTDP1 cells + 20 nM CPT, ATP luminescence, 48 h; Potency, µM (series often up to 46.2 µM), without a hit: at the highest dose activity change, negative = growth inhibition, actives largely listed as inhibitors; actives 12% (n = 420,000); AID 686979; further: potency means the concentration at half of the fitted maximal effect; nearly all actives have a fitted effect of over 55% in size
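Chicken DT40 Tdp1-/- cells complemented with human TDP1, 400 cells/well, exposed to compounds plus 20 nM camptothecin for at least 48 h at 37 C; viability read as ATP content by CellTiter-Glo luminescence.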
ELG1 repair inh: inhibitors of ELG1-dependent DNA repair in HEK293T cells; HEK293T ELG1-luciferase reporter, luminescence, 16 h; DNA damage induced by 5-fluorouridine; actives 2.3% (n = 330,000); Potency, µM (highest dose often 46.1 µM), for the others: top-dose activity change, negative = inhibition, most hits filed as inhibitors; further: potency means the concentration at half of the fitted maximal effect; nearly all actives have a fitted effect of over 55% in size
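Reporter activity after DNA damage by 5-fluorouridine is monitored. Compound-treated cells incubate 16 hr at 37 °C, then ONE-Glo is added for 30 min before luminescence reading.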
Gal4-VP16 FLuc: inhibits Gal4-VP16 luciferase reporter, ROR gamma counter-screen; Drosophila S2 Gal4-VP16 UAS-luciferase, luminescence, 20 h; Potency, µM (highest dose often 53.6 µM), for inactives: at the highest dose activity, negative = inhibition, actives largely listed as inhibitors; actives 3.5% (n = 310,000); AID 2546;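 further: Gal4-VP16 expression switched on by copper sulfate through the metallothionein promoter; potency means the concentration at half of the fitted maximal effect; nearly all actives have a fitted effect of over 50% in size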
TDP1 cell noCPT: qHTS for Inhibitors of human tyrosyl-DNA phosphodiesterase 1 (TDP1): qHTS in cells in absence of CPT; DT40 Tdp1-/- hTDP1 cells, no CPT, ATP luminescence, 48 h; Potency, µM (highest dose often 46.2 µM), without a hit: at the top dose activity change, negative = growth inhibition, actives largely listed as inhibitors; actives 15% (n = 420,000); further: potency means the concentration at half of the fitted maximal effect; nearly all actives have a fitted effect of over 55% in size
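Compound effects on proliferation are scored in DT40 Tdp1-/-;hTDP1 cells in the absence of CPT. ATP levels (CellTiter-Glo luminescence) are recorded after a ≥48 hr, 37 °C incubation.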
* = called active by the depositor; ? = inconclusive; · = no result shown; [ ] = another dose, or the depositor's remark. Unless noted, the call rests on the fitted dose curve; in most records, active means well fitted curve in the direction sought with a large enough effect; inconclusive means small, poorly fitted or top-dose-only effect, or another doubt; inactive means no such curve, though single readings can be large; an effect the other way counts as inactive or inconclusive. On the % scale 0 is the no-effect control and ±100 the full control effect.

SMILES | IL-1B inflam inh | RORgamma inh | DT40 TDP1 CPT | ELG1 repair inh | Gal4-VP16 FLuc | TDP1 cell noCPT
O=C(O)c1ccccc1NC(=O)c1cc(-c2ccccc2)nc2ccccc12 | 17.4 | ? | -4.6% | -26.5% | -7.7% | ?
C=C(NC(=O)C(=C)NC(=O)c1csc(C2=NC3c4csc(n4)C4NC(=O)c5csc(n5)C(C(C)(O)C(C)O)NC(=O)C5CSC(=N5)C(=CC)NC(=O)C(C(C)O)NC(=O)c5csc(n5)C3(CC2)NC(=O)C(C)NC(=O)C(=C)NC(=O)C(C)NC(=O)C(C(C)CC)NC2C=Cc3c(C(C)O)cc(nc3C2O)C(=O)OC4C)n1)C(N)=O (stereo not drawn) | · | ? | 4.11µM* | · | -3.7% | 5.17µM*
O=C(COC(=O)c1ccc[nH]c1=O)NCCCc1ccccc1 | 4.0 | · | -6.3% | 24.5% | · | 10.7%
CCOC(=O)c1c(NC(=O)COC(=O)c2cc(OC)c(OC)cc2[N+](=O)[O-])sc(C)c1CC | 40.7 | -6.2% | ? | ? | 3.1% | 14.6µM*
CN(Cc1ccccc1)C(=O)c1cc2ccccc2o1 | -0.5 | 4.4% | 2.6% | ? | 20.8% | -16.1%
Nc1ccc2oc(-c3ccc4nc[nH]c4c3)nc2c1 | -20.4 | ? | 20.6µM* | ? | ? | 10.3µM*
CCCCCn1c(CCCNC(=O)c2ccc(Cl)cc2)nc2ccccc21 | · | · | ? | · | · | 16.4µM*
COc1ccc(Cc2noc(CN3CCCN(Cc4ccc(F)cc4)CC3)n2)cc1OC | -13.7 | 35.3% | -0.2% | ? | 1.3% | ?
COc1ccc(C)cc1NC(=O)CN1CCN(c2ccccn2)CC1 | 12.9 | -28.2% | -16.8% | -3.5% | -8.6% | ?
CCOC(=O)c1c(C)[nH]c(CCC(=O)Nc2cc(Cl)ccc2OC)c1C | · | · | 18.4µM* | · | · | 20.6µM*
CC1=C(C(=O)OC(C)C)C(c2cn(-c3ccccc3)nc2-c2cccs2)NC(=O)N1 (stereo not drawn) | 13.7 | 35.5% | ? | ? | -12.1% | 23.1µM*
COc1ccc2cc(CN(CCc3ccccc3)Cc3nnnn3Cc3ccco3)c(=O)[nH]c2c1 | -25.2 | 8.8% | ? | ? | -0.4% | 16.4µM*
COc1ccc(CN(C)CC(=O)Nc2sc3c(c2C#N)CCC3)cc1OC | ? | ? | ? | ? | -19.3% | ?
COc1ccc(CNc2ncnc3cc(OC)c(OC)cc23)cc1 | -21.9 | ? | -30.0% | -12.5% | -2.9% | ?
COCCOC(=O)c1c(C)oc2ccc(NS(=O)(=O)c3ccc(C)cc3)cc12 | -10.2 | ? | ? | -23.9% | 4.8% | 25.9µM*
COc1ccccc1CCCNC(=O)C1CCC(=O)N(CCc2ccc(Cl)cc2)C1 (stereo not drawn) | -51.3* | ? | 18.4µM* | ? | -11.9% | 23.1µM*
OCC1(CCc2ccccc2)CCCN(C/C=C/c2ccccc2)C1 (stereo not drawn) | ? | -1.7% | 6.5% | -20.9% | -13.8% | ?
O=C(/C=C/c1c(Cl)nc2ccccn12)N1CCN(c2ccccc2F)CC1 | -21.4 | -8.5% | -19.3% | 0.0% | 6.7% | 23.1µM*
COC(=O)/C=C\C(C#N)(C#N)N=Cc1ccc(OC)cc1 | 0.0 | · | 1.3µM* | · | · | 0.651µM*
Cc1nnc(NC(=O)CSc2nc3[nH]ncc3c(=O)[nH]2)s1 | 20.8 | -20.2% | ? | 20.8% | -7.5% | 14.6µM*
COc1ccccc1CN(C)C(=O)CSc1nnc(C2CC2)n1C1CC1 | 16.2 | · | ? | -6.0% | · | 16.4µM*
COc1ccc(OC)c(/C=N/NC(=O)c2ccc(Cn3cc([N+](=O)[O-])cn3)o2)c1 | 6.7 | 12.5% | 4.5% | -23.1% | 2.1% | 7.6%
Cc1ccc2c(=O)n3c(nc2c1)C(Cc1ccccc1)NC(=O)c1cc2ccccc2cc1-3 (stereo not drawn) | -8.5 | · | ? | · | · | ?
Cc1ccc(-n2nc(C)c3c(C)cc(=O)n(CC(=O)Nc4cc(Cl)ccc4C)c32)cc1 | · | · | -13.4% | · | · | 2.1%
CCOc1ccccc1CNC(=O)Cn1nc(C)c2nn(-c3ccc(Cl)cc3)c(C)c2c1=O | · | · | ? | · | · | 18.4µM*
SMILES | IL-1B inflam inh | RORgamma inh | DT40 TDP1 CPT | ELG1 repair inh | Gal4-VP16 FLuc | TDP1 cell noCPT
Cc1c(C(=O)NCc2cccc([N+](=O)[O-])c2)sc(=O)n1Cc1ccc(F)cc1 | ? | · | 16.4µM* | · | · | ?
CCOc1ccc(N(Cc2cc3cc(C)ccc3[nH]c2=O)C(=O)c2cccc(Cl)c2)cc1 | · | · | 9.2µM* | · | · | ?
Cc1ccc(S(=O)(=O)c2nnn(CC(=O)Nc3ccccc3C)c2N)cc1 | · | · | 15.2% | · | · | -7.1%
COc1cc2c(cc1OC)C(=O)N1[C@H]3c4cc(C)ccc4OC[C@@H]3[C@H](c3ccccc3)[C@]1(C)C(=O)N2 | -50.5* | · | 18.4µM* | ? | · | 20.6µM*
CCOc1ccc2ncc3c(-c4ccc(C)cc4)nn(-c4cccc(F)c4)c3c2c1 | · | · | -16.2% | · | · | -13.7%
CCOc1ccc(NC(=O)c2cccc(S(=O)(=O)NCc3cccnc3)c2)cc1 | 16.3 | · | -16.3% | · | · | -19.5%
Cc1ccc(N2CCN(CCCN3C(=O)C4CCCN4C3=O)CC2)cc1 (stereo not drawn) | 0.4 | 0.7% | -25.0% | 3.6% | -8.5% | -1.3%
Cc1nc2cccc(C(=O)Oc3ccc([N+](=O)[O-])cc3)c2o1 | -9.7 | -33.0% | -18.0% | -5.5% | -6.1% | -23.5%
CCOC(=O)C1=C(CN2CCC(C)CC2)NC(=O)NC1c1ccc(F)cc1 (stereo not drawn) | · | · | -5.1% | · | · | -25.9%
O=C(NCCc1ccccc1)c1ccc2nc(N3CCCCC3)sc2c1 | · | · | -11.0% | · | · | ?
CCc1cccc(C)c1NC(=O)COC(=O)Cc1ccccc1 | 3.7 | · | -4.3% | · | · | -25.1%
O=C(CC[C@H]1O[C@@H](n2ccc(=O)[nH]c2=O)[C@H](O)[C@@H]1O)N1CCN(Cc2cccc3ccccc23)CC1 | 8.3 | · | -11.9% | · | · | -20.4%
